From PubChem BioAssay come the findings set out here.

Test [1] deals with Albumin (Bos taurus) (UniProt P02769). The experiment in a line: compounds binding labelled BSA control protein – biochemical, small-molecule microarray, Alexa647 label, 635/667 nm fluorescence, artefact control for SMM control protein annotation, profiling panel (AID 1118).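 Note: score merges 667 nm emission intensity and signal-to-noise per printed compound spot.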 The settings on record: BSA-A647 binding, fluorescence 635 nm, higher = more signal.
Albumin (Bos taurus), sequence (P02769 whole entry, looked up): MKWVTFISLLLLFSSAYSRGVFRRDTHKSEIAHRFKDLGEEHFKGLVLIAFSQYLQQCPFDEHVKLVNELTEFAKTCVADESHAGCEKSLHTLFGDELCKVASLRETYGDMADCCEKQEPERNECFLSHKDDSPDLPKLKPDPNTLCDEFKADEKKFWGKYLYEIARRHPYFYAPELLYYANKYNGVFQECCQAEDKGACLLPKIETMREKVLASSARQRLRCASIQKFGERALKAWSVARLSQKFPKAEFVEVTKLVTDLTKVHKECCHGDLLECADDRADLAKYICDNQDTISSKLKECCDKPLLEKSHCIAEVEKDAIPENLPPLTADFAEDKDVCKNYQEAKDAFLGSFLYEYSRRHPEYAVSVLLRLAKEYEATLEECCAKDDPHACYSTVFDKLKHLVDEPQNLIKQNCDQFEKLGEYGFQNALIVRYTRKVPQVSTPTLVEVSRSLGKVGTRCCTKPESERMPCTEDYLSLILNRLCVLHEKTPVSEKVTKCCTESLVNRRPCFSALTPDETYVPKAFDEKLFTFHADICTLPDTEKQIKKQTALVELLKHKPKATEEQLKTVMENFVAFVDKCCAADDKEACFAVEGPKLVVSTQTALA
A short description of test [2]: probe aXIP binding to arrayed compounds – biochemical, NeuroSMM set, 635/667 nm fluorescence, primary screen (AID 1119).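 Note: probe is the protein aXip251-270 applied at 1 µg/mL to compound-printed slides; binding of probe to printed compounds measured as 667 nm fluorescence plus signal to noise.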 The settings on record: small-molecule microarray, higher = more signal, called active from +8 up or from −8 down.
Test [3] can be described thus: probe aNOTCH3 binding on compound microarray – biochemical, small-molecule microarray, 635/667 nm fluorescence, primary screen (AID 1120).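 Note: probe is a biotin-tagged antibody raised against NOTCH3 rather than NOTCH3 protein; score merges spot fluorescence near 667 nm with spot signal to noise.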 The settings on record: higher = more signal.
The nature of test [4]: probe aNOTCH2 binding on compound microarray – biochemical, small-molecule microarray, 635/667 nm fluorescence, primary screen (AID 1121).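 Note: score merges feature fluorescence read at 667 nm with its signal to noise.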 The settings on record: higher = more signal.
Test [5] concerns the target Carbonic anhydrase 2 (Homo sapiens) (UniProt P00918). The experiment in a line: compounds binding carbonic anhydrase 2 – biochemical, small-molecule microarray, Alexa647-labelled CAII, profiling panel (AID 1122). The settings on record: CAII-A647 binding fluorescence, higher = more signal.
The nature of test [6]: COS7 lysate on small-molecule microarray, probe aHis, 635 nm (AID 1123).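 Note: z-score combines 667nm fluorescence intensity with signal-to-noise per printed compound spot.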 The settings on record: COS7 cell lysate, fluorescence, higher = more signal.
Test [7] can be described thus: probe aLAP1 signal on lysate-treated microarray – cell lysate, small-molecule microarray, COS7 lysate, primary screen (AID 1124).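 Note: lysate comes from COS7 cells expressing LAP1 and is applied at 0.3 µg/mL; score merges spot fluorescence near 667 nm with signal-to-noise over triplicate slides.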 The settings on record: probe aLAP1, fluorescence, higher = more signal.
Test [8] has as its system Sam68 (KHDRBS1). The experiment in a line: compounds binding KHDRBS1 protein – biochemical, small-molecule microarray, 635 nm fluorescence, primary screen (AID 1125).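 Note: score merges 667 nm channel intensity with signal to noise over triplicate slides.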 The settings on record: higher = more signal.
For test [9], the system named is Chordin-like protein 2 (CHRDL2). The test can be described thus: compounds binding chordin-like 2 – biochemical, small-molecule microarray, 635 nm fluorescence, primary screen (AID 1126).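 Note: printed compound slides probed with Chrdl2 protein at 4 µg/mL for 1 h at 4 C; score merges 667 nm emission intensity with signal to noise over three replicate slides.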 The settings on record: fluorescence 635 nm, higher = more signal.
Test [10] has as its target Concanavalin-A (Canavalia ensiformis) (UniProt P02866). The experiment in a line: compounds binding concanavalin A lectin – biochemical, small-molecule microarray, Alexa647 label, 635 nm, artefact control for SMM control protein annotation, primary screen (AID 1127).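 Note: z combines 667 nm emission intensity with signal-to-noise across three replicate slides.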 The settings on record: ConA-A647 binding fluorescence, higher = more signal.
The nature of test [11]: compounds binding Alexa647 anti-His antibody – biochemical, small-molecule microarray, 635 nm fluorescence, artefact control for SMM control protein annotation, primary screen (AID 1128).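 Note: score merges feature fluorescence with signal-to-noise for each printed compound spot.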 The settings on record: higher = more signal.
Test [12] relates to Human papillomavirus type 1a E7 protein (residues 1-88). The test can be described thus: HPV1a E7 small-molecule binders, primary screen, biochemical, small-molecule microarray, residues 1-88, 635 nm (AID 1129). The settings on record: small-molecule microarray binding, fluorescence 635 nm; higher = more signal.
Test [13] deals with Focal adhesion kinase 1 (Homo sapiens) (UniProt Q05397). The test can be described thus: PTK2 protein binding on printed compound slides – biochemical, small-molecule microarray, 635/667 nm fluorescence, BSA, DTT, primary screen (AID 1130).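 Note: composite of spot emission at 667 nm and signal to noise over triplicate slides.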 The settings on record: 635 nm fluorescence, higher = more signal.
Focal adhesion kinase 1 (Homo sapiens), sequence (Q05397 whole entry, looked up): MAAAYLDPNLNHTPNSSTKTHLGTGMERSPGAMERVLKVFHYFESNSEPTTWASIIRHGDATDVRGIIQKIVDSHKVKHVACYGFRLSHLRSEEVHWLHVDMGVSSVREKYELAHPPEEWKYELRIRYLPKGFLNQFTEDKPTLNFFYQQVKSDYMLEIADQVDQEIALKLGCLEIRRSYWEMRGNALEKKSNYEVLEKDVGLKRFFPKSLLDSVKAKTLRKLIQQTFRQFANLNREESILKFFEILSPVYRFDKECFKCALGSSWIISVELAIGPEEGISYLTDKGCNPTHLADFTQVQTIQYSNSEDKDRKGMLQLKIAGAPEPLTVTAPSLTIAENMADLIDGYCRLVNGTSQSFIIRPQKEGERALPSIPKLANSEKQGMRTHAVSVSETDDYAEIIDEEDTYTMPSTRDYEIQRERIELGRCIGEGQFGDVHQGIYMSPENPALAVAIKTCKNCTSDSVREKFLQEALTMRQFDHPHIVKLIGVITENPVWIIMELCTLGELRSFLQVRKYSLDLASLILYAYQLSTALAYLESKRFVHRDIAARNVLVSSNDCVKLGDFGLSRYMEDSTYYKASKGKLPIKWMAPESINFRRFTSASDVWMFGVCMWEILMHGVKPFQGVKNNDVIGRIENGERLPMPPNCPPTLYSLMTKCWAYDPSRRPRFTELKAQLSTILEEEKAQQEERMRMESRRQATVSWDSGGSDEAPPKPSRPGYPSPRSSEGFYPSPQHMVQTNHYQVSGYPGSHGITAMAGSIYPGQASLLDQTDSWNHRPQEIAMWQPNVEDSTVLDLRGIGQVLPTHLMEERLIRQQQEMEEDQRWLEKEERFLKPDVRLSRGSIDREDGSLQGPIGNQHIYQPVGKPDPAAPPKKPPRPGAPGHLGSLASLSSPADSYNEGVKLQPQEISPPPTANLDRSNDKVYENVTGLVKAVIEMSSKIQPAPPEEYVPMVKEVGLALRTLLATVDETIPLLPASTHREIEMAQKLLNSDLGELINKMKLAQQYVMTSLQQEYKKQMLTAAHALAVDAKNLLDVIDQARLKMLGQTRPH
Test [14] has as its system Fibrinogen (Alexa647-labelled). The test can be described thus: Alexa647-fibrinogen binding to printed small molecules – biochemical, small-molecule microarray, 635/667 nm fluorescence, artefact control for SMM control-protein annotation, profiling panel (AID 1131).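 Note: z-score merges 667 nm fluorescence with per-spot signal-to-noise over triplicate slides.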 The settings on record: fibrinogen-A647 binding fluorescence, higher = more signal.
Test [15] addresses Follistatin (Homo sapiens) (UniProt P19883). The test can be described thus: FST protein binding to printed compounds – biochemical, small-molecule microarray, 635/667 nm fluorescence, primary screen (AID 1132). The settings on record: 635 nm fluorescence, higher = more signal.
The target of test [16] is Fibroblast growth factor 2 (Homo sapiens) (UniProt P09038). The experiment in a line: basic fibroblast growth factor binding to printed compounds – biochemical, small-molecule microarray, 635/667 nm fluorescence, primary screen (AID 1133). The settings on record: FGF2, fluorescence 635/667, higher = more signal.
Fibroblast growth factor 2 (Homo sapiens), sequence (P09038 whole entry, looked up): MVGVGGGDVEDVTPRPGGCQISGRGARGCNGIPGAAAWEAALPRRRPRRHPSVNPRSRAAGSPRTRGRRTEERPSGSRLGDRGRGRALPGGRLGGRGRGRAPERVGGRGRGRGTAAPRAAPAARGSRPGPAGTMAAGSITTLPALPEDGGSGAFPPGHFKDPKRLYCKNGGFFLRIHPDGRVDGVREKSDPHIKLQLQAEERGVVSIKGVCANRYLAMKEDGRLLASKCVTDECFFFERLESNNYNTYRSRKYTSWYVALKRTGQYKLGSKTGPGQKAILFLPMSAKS
Test [17] in a line: JC-1 mitochondrial potential readout, lung cancer cells – cell-based, A549, JC-1 fluorescence, basal, 24 h, 100 nL, profiling panel (AID 1138).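 Note: A549 lung adenocarcinoma cells under basal conditions with no added stimulus; test concentration not given here.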 The settings on record: higher = more signal.
In test [18] the test system is Lefty1. The experiment in a line: Lefty1 protein binding to printed compounds – biochemical, small-molecule microarray, 635/667 nm fluorescence, primary screen (AID 1139). The settings on record: fluorescence 635/667, higher = more signal.
The subject of test [19] is wheat germ agglutinin (Triticum aestivum), Alexa647-labelled. The experiment in a line: Alexa647-WGA lectin binding to printed small molecules – biochemical, small-molecule microarray, 635/667 nm fluorescence, artefact control for SMM control-protein annotation, profiling panel (AID 1140).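 Note: score merges 667 nm feature emission with signal to noise over triplicate slides.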 The settings on record: WGA-A647 binding, 635 nm fluorescence, higher = more signal.

Test [20] has as its target Luciferin 4-monooxygenase (Photinus pyralis) (UniProt P08659). The experiment in a line: inhibition of purified Photinus pyralis luciferase – biochemical, luminescence, purified enzyme, 2006 set, primary screen (AID 1141).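 Note: cell-free assay with purified firefly luciferase at 100 ng per well in PBS; test concentration not given here.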 The settings on record: purified firefly luciferase, SteadyGlo luminescence, 30 min; higher = more signal, called active from +8 up or from −8 down.

The source made the active and inactive calls.

Follistatin (Homo sapiens), sequence (P19883 whole entry, looked up): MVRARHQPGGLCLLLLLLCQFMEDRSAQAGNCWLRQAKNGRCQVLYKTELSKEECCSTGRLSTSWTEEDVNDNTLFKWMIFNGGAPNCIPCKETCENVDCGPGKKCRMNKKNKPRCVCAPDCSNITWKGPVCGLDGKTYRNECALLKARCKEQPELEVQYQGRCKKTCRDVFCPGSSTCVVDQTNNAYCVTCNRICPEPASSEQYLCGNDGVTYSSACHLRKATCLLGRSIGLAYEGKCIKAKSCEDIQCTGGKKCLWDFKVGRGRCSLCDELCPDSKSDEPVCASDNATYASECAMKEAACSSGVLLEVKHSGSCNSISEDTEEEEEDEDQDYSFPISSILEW
Luciferin 4-monooxygenase (Photinus pyralis), sequence (P08659 whole entry, looked up): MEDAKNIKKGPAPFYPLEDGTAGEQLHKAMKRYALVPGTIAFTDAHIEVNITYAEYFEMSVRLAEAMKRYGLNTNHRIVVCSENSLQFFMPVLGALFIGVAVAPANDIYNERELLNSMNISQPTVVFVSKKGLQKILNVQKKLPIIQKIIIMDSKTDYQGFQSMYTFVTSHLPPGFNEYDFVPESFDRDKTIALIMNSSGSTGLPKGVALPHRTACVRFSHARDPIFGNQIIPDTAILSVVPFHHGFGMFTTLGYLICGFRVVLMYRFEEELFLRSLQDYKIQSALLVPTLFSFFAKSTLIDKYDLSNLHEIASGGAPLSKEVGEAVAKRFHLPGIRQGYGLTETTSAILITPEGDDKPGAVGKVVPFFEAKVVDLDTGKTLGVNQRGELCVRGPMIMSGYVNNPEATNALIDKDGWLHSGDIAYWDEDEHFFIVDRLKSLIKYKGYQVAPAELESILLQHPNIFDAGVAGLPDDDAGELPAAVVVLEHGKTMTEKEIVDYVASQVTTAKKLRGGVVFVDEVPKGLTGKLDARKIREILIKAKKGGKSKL
Concanavalin-A (Canavalia ensiformis), sequence (P02866 whole entry, looked up): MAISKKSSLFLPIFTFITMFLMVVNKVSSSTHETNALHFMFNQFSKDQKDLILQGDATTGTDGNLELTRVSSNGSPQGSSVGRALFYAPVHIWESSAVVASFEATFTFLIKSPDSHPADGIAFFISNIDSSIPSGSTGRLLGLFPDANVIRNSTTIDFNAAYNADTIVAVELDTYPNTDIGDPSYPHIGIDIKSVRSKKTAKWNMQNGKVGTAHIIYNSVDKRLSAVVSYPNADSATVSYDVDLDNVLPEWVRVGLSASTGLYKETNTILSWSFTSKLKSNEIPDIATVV

Regarding `CC1CC/C=C\[C@H]2OC34C=CCN(c5ccc(Cl)cc5)C(=O)[C@H]3N(CCCCCO)C(=O)[C@]4(C)C2C(=O)O1` (stereo not given in full), the composite z-score was -1.08 in test [1]; -0.288 in test [3]; -0.117 in test [4]; -0.482 in test [5]; -0.779 in [6]; -0.3 in test [7]. Moreover, the composite z-score in [8] is -0.682; in test [9], -1.67; in test [10] it was -1.03; in test [11], -0.463; in test [12], -0.978; in [13] it was -0.857. Moreover, the composite z-score was -1.65 in test [14]; -1.58 in [15]; -1.04 in [16]; -0.778 in test [18]; -0.141 in [19]. In [2], the composite Z-score is -0.0503 (inactive). Besides, the values for the z-score in test [17] and in test [20] were 0.681 and -0.535 (inactive), respectively.

As for `COCCOC(=O)N1C(=O)[C@@]2(c3cc(C#CCCO)ccc31)[C@H](c1ccccc1OCCO)N1[C@H](c3ccccc3)[C@H](c3ccccc3)OC(=O)[C@H]1[C@@H]2C(=O)Nc1nc2ccccc2s1`, the composite z-score is 0.802 in [1]; 0.108 in [3]; -0.0352 in test [4]; 0.729 in test [5]; 2.02 in [6]; 0.967 in test [7]. The composite z-score in test [8] was found to be 1.29; in test [9], 0.0314; in test [10], 1.09; in test [11] it was 2.09; in test [12], 1.2; in test [13], 0.771. Also, the composite z-score in [14] was 0.733; in test [15] it was 1.07; in [16], 0.957; in test [18], 0.932; in [19] it was 1.24. Further, the composite Z-score in test [2] is 0.048 (inactive). The z-score in [17] was -2.27; in test [20], -0.499 (inactive).

As for `C=CC[C@@]1(C(=O)N2CCOCC2)N=C(c2ccc(OCCCO)cc2)O[C@@H]1c1ccccc1CN=[N+]=[N-]`, the composite z-score in test [1] was 0.774; in [3], 0.405; in [4], 0.083; in test [5] it was 0.527; in test [6] it was 2.89; in [7] it was 1.41. Besides, the composite z-score in test [8] was 1.33; in test [9], -0.186; in [10] it was 1.16; in [11] it was 3.06; in [12], 1.23; in test [13] it was 0.201. Moreover, the composite z-score in [14] is 0.905; in test [15], 1.35; in test [16], 1.45; in test [18], 0.349; in test [19], 0.786. Further, the composite Z-score in test [2] is 0.28 (inactive). In addition, the figures for the z-score in test [17] and in test [20] were 1.97 and 0.0079 (inactive), respectively.

On to `CCCCCCc1nc(-c2cc(C)c(OC)c(C)c2)c(C)c2c1[Si](C(C)C)(C(C)C)OC2`, for which the composite z-score in [1] is -0.58; in test [3], -0.165; in test [4], -0.209; in [5], -0.146; in test [6] it was 0.0188; in test [7], -0.373. Besides, the composite z-score in test [8] is -0.611; in test [9] it was 0.574; in [10] it was -0.112; in [11], -0.351; in test [12] it was 0.0093; in test [13] it was 0.126. Moreover, the composite z-score is -0.273 in test [14]; 0.204 in test [15]; -0.18 in [16]; 0.195 in test [18]; -0.496 in test [19]. In addition, in [2], the composite Z-score is 0.792 (inactive). Further, the z-score is -0.522 in test [17] and 0.325 (inactive) in test [20].

As for `COCCCNC(=O)[C@@]1(Sc2ccc(C)cc2)CC(=O)N(C2CCCCC2)[C@@H]1c1ccc(CO)cc1`, the composite z-score in test [1] was -0.111; in test [3], -0.337; in test [4] it was -0.12; in test [5], 0.71; in test [6], 1.62; in test [7] it was 1.21. In addition, the composite z-score in [8] was -0.281; in [9], -0.975; in [10], -0.305; in test [11], 0.624; in [12], -0.454; in [13], 0.647. In addition, the composite z-score in test [14] was -1.08; in test [15] it was -0.441; in test [16], -0.511; in [18], -1.63; in [19], -0.361. The composite Z-score in [2] is -0.513 (inactive). The values for the z-score in test [17] and in test [20] were -0.227 and 0.545 (inactive), respectively.
